Experimental data as given in PubChem BioAssay (EPA / NIEHS).
Inconclusive results are not listed. Active and inactive are the calls of the source. The calls were made as follows, unless noted: active = hit-call score of the fitted dose curve at least 0.9, where 1 is the maximum; inactive = score below 0.9.

What was measured:
[1] = ACEA_ER_80hr: ACEA Biosciences xCELLigence Real-Time Cell Analysis on Estrogen Receptor Agonism for Proliferation (AID 2282667; active = hit-call score of the fitted dose curve at least 0.9, where 1 is the maximum); conditions: T47D proliferation, impedance (xCELLigence), 80 h
Summary of the method: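 Impedance readout (RT-CES) of T47D proliferation at 80 h post-dose; gain of signal vs DMSO baseline. Compounds: 8 conc, 1:4 serial, top 100 uM final, ≤0.5% DMSO; biological duplicate.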

[2] = target: CCAAT/enhancer-binding protein beta (Homo sapiens) (UniProt P17676); assay: ATG_C_EBP_CIS: Attagene CIS-FACTORIAL HepG2 Assay for human CCAAT/Enhancer Binding Protein (C/EBP) beta (AID 2282927); conditions: HepG2 Attagene cis-factorial transcription factor reporter; actives raise or lower the signal
Summary of the method: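 HepG2, transient MRTU transfection, 24 h treatment. RT-PCR plus CE fluorescence; DMSO negative control, bidirectional fit.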

[3] = ATG_CMV_CIS: Attagene CIS-FACTORIAL HepG2 Assay for human CMV (Internal Marker) (AID 2282928); conditions: HepG2 CMV promoter reporter, transcription factor profiling; actives raise or lower the signal;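 also: endpoint acts as a background internal control marker rather than a target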
Summary of the method: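 Cell system: HepG2, transiently transfected multiple reporter units under cis promoters. Exposure: 24 h. Detection: RT-PCR, FAM labeling, HpaI digestion, capillary electrophoresis. Analysis: bidirectional, DMSO baseline.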

[4] = ATG_DR4_LXR_CIS: Attagene CIS-FACTORIAL HepG2 Assay for human Liver X Receptor (LXR), DR4 submotif (AID 2282929); conditions: HepG2 Attagene DR4 cis-reporter, mRNA transcription; actives raise or lower the signal
Summary of the method: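 The endpoint is DR4-element-driven reporter transcripts after 24 h chemical exposure of transfected HepG2 cells. These were measured via RT-PCR and capillary electrophoresis, and gain or loss of signal was fitted relative to DMSO controls.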

[5] = target: Aryl hydrocarbon receptor (Homo sapiens) (UniProt P35869); assay: ATG_Ahr_CIS: Attagene CIS-FACTORIAL HepG2 Assay for human Aryl Hydrocarbon Receptor (Ahr) (AID 2282930); conditions: HepG2 AhR cis-factorial reporter transcription; actives raise or lower the signal
Summary of the method: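 Endogenous factor activity is tracked through cis-promoter reporter units transfected into HepG2 cells. Transcript levels at 24 h are read by fluorescent RT-PCR and capillary electrophoresis, with activity in either direction scored relative to DMSO.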

[6] = ATG_AP_1_CIS: Attagene CIS-FACTORIAL HepG2 Assay for human Activator Protein 1 (AP-1) (AID 2282931); conditions: HepG2 Attagene cis-factorial AP-1 reporter mRNA; actives raise or lower the signal
Summary of the method: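 Readout is reporter transcript level from endogenous transcription factor activity, quantified by RT-PCR with fluorescent primer extension and capillary electrophoresis. Transiently transfected HepG2 cells, 24 h exposure. Curves fitted both directions versus DMSO.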

[7] = ATG_BRE_CIS: Attagene CIS-FACTORIAL HepG2 Assay for human Bone Morphogenetic Protein (BMP) Response Element (BRE) (AID 2282933); conditions: HepG2 BMP response element reporter, Attagene transcription factor profiling; actives raise or lower the signal
Summary of the method: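 Endogenous transcription factor activity at a BMP response element was monitored in transfected HepG2 cells 24 h after dosing. Fluorescent RT-PCR products were resolved by capillary electrophoresis, and activity was fitted in both directions versus DMSO.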

[8] = target: Retinoic acid receptor alpha (Homo sapiens) (UniProt P10276); assay: ATG_DR5_RAR_CIS: Attagene CIS-FACTORIAL HepG2 Assay for human Retinoic Acid Receptor Alpha (RARE), DR5 submotif (AID 2282934); conditions: HepG2 Attagene cis-factorial RARE DR5 reporter, mRNA; actives raise or lower the signal
Summary of the method: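 After 24 h of chemical exposure, transiently transfected HepG2 cells were lysed for total RNA; the DR5-regulated reporter transcript was quantified via RT-PCR and capillary electrophoresis, with activity fitted bidirectionally against DMSO.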

[9] = target: Transcription factor E2F1 (Homo sapiens) (UniProt Q01094); assay: ATG_E2F_CIS: Attagene CIS-FACTORIAL HepG2 Assay for human E2F Transcription Factor 1 (AID 2282935); conditions: HepG2 Attagene cis-reporter, E2F reporter RNA transcripts; actives raise or lower the signal
Summary of the method: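 Endogenous E2F1 activity read through cis-promoter reporter units transfected into HepG2. After 24 h compound treatment, reporter mRNA measured by RT-PCR, HpaI digestion and capillary electrophoresis. Bidirectional fit versus DMSO.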

[10] = ATG_E_Box_CIS: Attagene CIS-FACTORIAL HepG2 Assay for human Enhancer Box (E-box) (AID 2282936); conditions: HepG2 E-box cis-reporter transcription, actives raise or lower the signal
Summary of the method: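 HepG2 cells transiently transfected with multiplexed cis-element reporter units, dosed 24 h; reporter mRNA quantified by RT-PCR, 6-FAM labelling, HpaI digestion and capillary electrophoresis. E-box (USF1) signal fitted bidirectionally vs DMSO.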

[11] = ATG_M_61_CIS: Attagene CIS-FACTORIAL HepG2 Assay for M61 Transcription Factor (Internal Marker) (AID 2282937); conditions: HepG2 Attagene CIS-FACTORIAL M61 internal marker reporter; actives raise or lower the signal
Summary of the method: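 Readout is reporter mRNA by RT-PCR, fluorescent primer extension and capillary electrophoresis, with gain or loss fitted relative to DMSO. Transfected HepG2 cells carrying endogenous-TF-driven cis reporters were exposed to chemicals for 24 hours.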

[12] = ATG_M_19_CIS: Attagene CIS-FACTORIAL HepG2 Assay for M19 Transcription Factor (Internal Marker) (AID 2282939); conditions: HepG2 Attagene CIS-FACTORIAL M19 internal marker reporter; actives raise or lower the signal
Summary of the method: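 Background-control endpoint from a multiplexed HepG2 reporter panel. Cells carrying cis-regulated reporter constructs are treated 24 h, then reporter transcripts are amplified, fluorescently labelled and sized by capillary electrophoresis. DMSO defines baseline.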

[13] = ATG_ERE_CIS: Attagene CIS-FACTORIAL HepG2 Assay for Estrogen Response Element (ERE) (AID 2282940); conditions: HepG2 ERE cis-reporter, Attagene RNA transcript; actives raise or lower the signal
Summary of the method: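 Cells used were human hepatoma HepG2, transfected with multiple reporter transcription units under cis-regulatory promoters. Reporter mRNA, read 24 h post-dosing via fluorescent RT-PCR products on capillary electrophoresis, was fitted bidirectionally relative to DMSO.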

[14] = ATG_Ets_CIS: Attagene CIS-FACTORIAL HepG2 Assay for human Erythroblast Transformation Specific (ETS) (AID 2282941); conditions: HepG2 ETS cis-reporter transcription, actives raise or lower the signal
Summary of the method: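 After transient cis-reporter transfection, HepG2 cells receive test chemical for 24 h. Reporter mRNA levels, measured by RT-PCR and capillary electrophoresis fluorescence, are analysed bidirectionally relative to the DMSO baseline.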

[15] = target: Hepatocyte nuclear factor 3-beta (Homo sapiens) (UniProt Q9Y261); assay: ATG_FoxA2_CIS: Attagene CIS-FACTORIAL HepG2 Assay for human Forkhead box A2 (FOXA2) (AID 2282942); conditions: HepG2 cis-reporter transcription factor activity, 24 h; actives raise or lower the signal
Summary of the method: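 Endogenous transcription factor activity is captured via cis-element-driven reporter transcripts in transfected HepG2. Total RNA taken at 24 h post-dosing; labelled RT-PCR products resolved by capillary electrophoresis. Gain or loss fitted versus DMSO.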

[16] = ATG_FoxO_CIS: Attagene CIS-FACTORIAL HepG2 Assay for human Forkhead box O (FoxO) (AID 2282943); conditions: HepG2 Attagene cis-reporter, FoxO element, mRNA; actives raise or lower the signal
Summary of the method: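 Transfected HepG2 reporter cells exposed to test chemical for 24 h; reporter RNA measured by reverse transcription, PCR and fluorescent capillary electrophoresis; curves fitted for increases and decreases against DMSO.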

[17] = ATG_EGR_CIS: Attagene CIS-FACTORIAL HepG2 Assay for human Early Growth Response 1 (EGR1) (AID 2282938); conditions: HepG2 Attagene CIS-FACTORIAL EGR reporter mRNA; actives raise or lower the signal
Summary of the method: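 After 24 h compound exposure, RNA from reporter-transfected HepG2 cells was reverse-transcribed, PCR-amplified, fluorescently labelled and resolved by capillary electrophoresis. EGR1 reporter transcript changes, up or down, were fitted against DMSO, reflecting endogenous transcription-factor activity.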

[18] = ATG_GATA_CIS: Attagene CIS-FACTORIAL HepG2 Assay for human GATA Binding Protein (AID 2282944); conditions: HepG2 GATA cis-element reporter, Attagene multiplex mRNA; actives raise or lower the signal
Summary of the method: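 Endogenous transcription factor activity was captured through cis-promoter-driven reporters in transfected HepG2 cells. After 24 h exposure, reporter transcripts were quantified by RT-PCR with fluorescent capillary electrophoresis, and responses fitted both directions against DMSO.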

[19] = ATG_AP_2_CIS: Attagene CIS-FACTORIAL HepG2 Assay for human Activator Protein 2 (AP-2) (AID 2282932); conditions: HepG2 AP-2 cis-reporter, Attagene transcription factor profiling; actives raise or lower the signal
Summary of the method: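 HepG2 cells transiently transfected with cis-element reporter units and exposed for 24 h. Reporter mRNA measured by RT-PCR, FAM labelling, HpaI digestion and capillary electrophoresis. Changes in either direction fitted relative to DMSO.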

[20] = ATG_CRE_CIS: Attagene CIS-FACTORIAL HepG2 Assay for human cAMP Responsive Element (CRE) binding protein 3 (AID 2282926); conditions: HepG2 CRE cis-reporter, Attagene multiplexed mRNA; actives raise or lower the signal
Summary of the method: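 Endogenous CRE-binding activity in HepG2 is reported through a cis-regulated transfected reporter. Following a day of exposure, mRNA levels are determined by reverse transcription PCR and fluorescent fragment analysis; fits run in both directions versus DMSO.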

Measured: outcome

Sequence of Aryl hydrocarbon receptor (Homo sapiens) (P35869 whole entry, looked up): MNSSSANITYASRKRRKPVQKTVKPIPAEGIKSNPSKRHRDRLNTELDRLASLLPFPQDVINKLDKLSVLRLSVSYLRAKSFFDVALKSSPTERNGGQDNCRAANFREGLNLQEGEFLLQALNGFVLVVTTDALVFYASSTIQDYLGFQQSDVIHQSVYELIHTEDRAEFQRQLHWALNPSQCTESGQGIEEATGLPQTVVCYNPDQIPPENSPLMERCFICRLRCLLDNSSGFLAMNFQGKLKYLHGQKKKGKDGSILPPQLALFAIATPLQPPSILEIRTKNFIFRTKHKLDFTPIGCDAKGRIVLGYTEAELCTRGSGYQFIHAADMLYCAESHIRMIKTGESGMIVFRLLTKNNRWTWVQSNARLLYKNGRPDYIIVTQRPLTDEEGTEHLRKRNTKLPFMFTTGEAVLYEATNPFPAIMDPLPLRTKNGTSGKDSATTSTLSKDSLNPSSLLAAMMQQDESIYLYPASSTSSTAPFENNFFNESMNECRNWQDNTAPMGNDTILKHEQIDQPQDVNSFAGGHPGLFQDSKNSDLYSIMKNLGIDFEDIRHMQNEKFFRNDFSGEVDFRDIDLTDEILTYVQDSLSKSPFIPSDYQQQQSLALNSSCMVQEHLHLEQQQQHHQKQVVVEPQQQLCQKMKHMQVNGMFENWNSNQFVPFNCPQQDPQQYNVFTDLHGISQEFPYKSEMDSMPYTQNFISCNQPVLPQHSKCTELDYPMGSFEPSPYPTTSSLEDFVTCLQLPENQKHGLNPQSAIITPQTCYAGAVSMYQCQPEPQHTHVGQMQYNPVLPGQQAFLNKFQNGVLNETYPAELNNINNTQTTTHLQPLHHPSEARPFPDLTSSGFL
Sequence of Transcription factor E2F1 (Homo sapiens) (Q01094 whole entry, looked up): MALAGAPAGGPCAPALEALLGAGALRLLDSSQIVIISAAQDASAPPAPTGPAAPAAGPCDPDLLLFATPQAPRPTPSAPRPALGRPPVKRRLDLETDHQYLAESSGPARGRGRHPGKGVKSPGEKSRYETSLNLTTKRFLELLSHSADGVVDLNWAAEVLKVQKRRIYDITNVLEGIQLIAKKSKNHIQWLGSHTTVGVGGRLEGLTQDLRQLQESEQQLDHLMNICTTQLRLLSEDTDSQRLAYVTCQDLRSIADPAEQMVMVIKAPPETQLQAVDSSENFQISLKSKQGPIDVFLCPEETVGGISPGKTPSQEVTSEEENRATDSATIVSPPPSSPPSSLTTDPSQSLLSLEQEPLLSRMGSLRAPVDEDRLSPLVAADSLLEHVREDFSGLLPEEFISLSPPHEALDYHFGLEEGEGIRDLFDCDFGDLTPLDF
Sequence of Hepatocyte nuclear factor 3-beta (Homo sapiens) (Q9Y261 whole entry, looked up): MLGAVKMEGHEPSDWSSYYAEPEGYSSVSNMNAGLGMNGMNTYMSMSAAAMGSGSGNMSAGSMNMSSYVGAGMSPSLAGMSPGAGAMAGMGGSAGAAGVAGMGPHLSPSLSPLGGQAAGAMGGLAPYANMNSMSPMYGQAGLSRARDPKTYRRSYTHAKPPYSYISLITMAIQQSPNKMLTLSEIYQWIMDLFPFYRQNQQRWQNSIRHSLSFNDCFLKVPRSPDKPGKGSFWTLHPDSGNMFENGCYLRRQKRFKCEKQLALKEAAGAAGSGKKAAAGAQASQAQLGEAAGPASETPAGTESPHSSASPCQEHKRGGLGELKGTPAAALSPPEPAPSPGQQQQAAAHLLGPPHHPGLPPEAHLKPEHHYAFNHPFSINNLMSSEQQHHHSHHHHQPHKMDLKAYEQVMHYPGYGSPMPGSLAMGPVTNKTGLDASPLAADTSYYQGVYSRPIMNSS
Sequence of Retinoic acid receptor alpha (Homo sapiens) (P10276 whole entry, looked up): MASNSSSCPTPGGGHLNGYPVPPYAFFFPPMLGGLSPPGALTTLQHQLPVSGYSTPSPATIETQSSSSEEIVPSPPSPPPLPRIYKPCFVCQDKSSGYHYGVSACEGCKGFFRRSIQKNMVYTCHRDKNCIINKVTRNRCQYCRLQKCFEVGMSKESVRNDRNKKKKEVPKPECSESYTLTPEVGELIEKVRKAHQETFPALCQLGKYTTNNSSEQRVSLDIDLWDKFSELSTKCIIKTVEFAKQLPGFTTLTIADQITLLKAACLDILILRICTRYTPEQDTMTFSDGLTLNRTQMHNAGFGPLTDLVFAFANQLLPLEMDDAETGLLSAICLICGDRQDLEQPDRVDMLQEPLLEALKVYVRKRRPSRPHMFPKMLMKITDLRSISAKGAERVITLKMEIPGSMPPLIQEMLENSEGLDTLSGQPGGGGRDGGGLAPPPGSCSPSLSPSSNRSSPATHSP
Sequence of CCAAT/enhancer-binding protein beta (Homo sapiens) (P17676 whole entry, looked up): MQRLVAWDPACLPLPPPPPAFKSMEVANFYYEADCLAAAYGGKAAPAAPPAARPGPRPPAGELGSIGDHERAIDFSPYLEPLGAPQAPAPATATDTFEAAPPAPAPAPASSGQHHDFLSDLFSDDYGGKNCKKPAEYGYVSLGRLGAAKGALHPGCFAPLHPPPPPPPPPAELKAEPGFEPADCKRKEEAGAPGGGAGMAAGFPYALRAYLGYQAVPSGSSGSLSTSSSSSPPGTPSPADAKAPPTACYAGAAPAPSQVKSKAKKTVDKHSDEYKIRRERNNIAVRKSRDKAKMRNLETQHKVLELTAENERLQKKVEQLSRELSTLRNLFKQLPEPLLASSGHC

CCCCOCCOCCOC(C)=O
inactive: [1] | [2] | [3] | [4] | [5] | [6] | [7] | [8] | [9] | [10] | [11] | [12] | [13] | [14] | [15] | [16]

Nc1nc(N)nc(-c2ccccc2)n1
inactive: [1] | [2] | [3] | [4] | [5] | [6] | [7] | [8] | [9] | [10] | [11] | [17] | [12] | [13] | [14] | [15] | [16] | [18]

CCCCCC(=O)OCC
inactive: [1] | [2] | [4] | [5] | [6] | [19] | [7] | [8] | [9] | [10] | [11] | [17] | [12] | [13] | [14] | [16] | [18]

CC(C)CCCCCOC(=O)CS
inactive: [1] | [20] | [2] | [5] | [6] | [19] | [7] | [8] | [9] | [10] | [11] | [12] | [13] | [15] | [16] | [18]
